Assay outcomes from PubChem.
Most compounds without a hit are left out; they make up all but 5.5% or so of the library.
uPA surface inh: qHTS for Inhibitors of Cell Surface uPA Generation; Potency, µM (titrated, usually from 38.3 µM), usual class: inhibitors; AID 540303, 2011; 0.31% of 330,000 active; cell surface uPA generation assay, qHTS; active = well fitted inhibition curve with a large enough effect; inconclusive = small, poorly fitted or top-dose-only effect; inactive = no such curve, though single readings can be large or run the other way; tested in mouse RAW 264.7 cells; note: nearly all actives have a fitted effect of over 55% in size
Integrin act MD: qHTS for Activators of Integrin-Mediated Alleviation for Muscular Dystrophy | alpha7betagal myoblasts, beta-gal FDG fluorescence, 48 h | AID 624291, 2012 | Potency, µM (titrated, usually from 38.3 µM), hits mostly activators | 0.064% of 350,000 active; note: nearly all actives have a fitted effect of over 60% in size
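Alpha7betagal+/- myoblasts (passage 13) were plated 16-24 hr, then exposed to compounds (1:260 dilution of DMSO stock) for 48 hours at 37C. After MPER lysis, β-galactosidase reporter activity was read as FDG fluorescence (ex 480/em 540) after 30 minutes.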
Mito fusion act: qHTS Assay for Small Molecule Inhibitors of Mitochondrial Division or Activators of Mitochondrial Fusion; S. cerevisiae fusion-defective mutant growth rescue, CellTiterGlo 48 h; Potency, µM (doses to about 46.1 µM), hits mostly activators; 0.23% of 320,000 active; AID 485298, 2010; note: nearly all actives have a fitted effect of over 45% in size
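Yeast fusion mutant, YPEG (non-fermentable carbon), compound, 48 h at 37C non-permissive; CellTiterGlo added, 10 min RT, luminescence read. Rescued growth = division inhibition.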
Chronic BCR inh: qHTS Assay to Find Inhibitors of Chronic Active B-Cell Receptor Signaling; AID 493014, 2011; Potency, µM (top dose mostly 46.1 µM), hits mostly inhibitors; ABC-DLBCL IkBa-CBG/CBR reporter, luminescence ratio, 4 h; 0.05% of 340,000 active; active = well fitted inhibition curve with a large enough effect in the signal ratio, with a control signal flat, not every such curve was filed as active; inconclusive = small, poorly fitted or top-dose-only effect, or effect the other way, or a change in a side signal; the % refers to the signal ratio
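TMD8 human ABC-DLBCL cells with doxycycline-inducible IκBα–green luciferase fusion and unfused red luciferase, in 0.5% FBS medium; compounds up to 46 uM, 4 h at 37C. Green/red luminescence ratio, filter-overlap corrected, fitted to concentration-response curves.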
VP16 counter: VP16 counterscreen qHTS for inhibitors of ROR gamma transcriptional activity; AID 2546, 2010; Drosophila S2 Gal4-VP16 UAS-luciferase, luminescence, 20 h; 3.5% of 310,000 active; Potency, µM (titrated, usually from 53.6 µM), most hits filed as inhibitors;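 note: Gal4-VP16 expression switched on by copper sulfate through the metallothionein promoter; nearly all actives have a fitted effect of over 50% in size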
RORg inh: qHTS for inhibitors of ROR gamma transcriptional activity; Nuclear receptor ROR-gamma (Mus musculus), P51450; Potency, µM (series often up to 53.6 µM), hits mostly inhibitors; AID 2551, 2010; 5.4% of 310,000 active; Drosophila S2 Gal4-RORgamma UAS-luciferase reporter, 20 h; note: nearly all actives have a fitted effect of over 60% in size
Target sequence (P51450 whole entry, looked up, the tested form may be a part): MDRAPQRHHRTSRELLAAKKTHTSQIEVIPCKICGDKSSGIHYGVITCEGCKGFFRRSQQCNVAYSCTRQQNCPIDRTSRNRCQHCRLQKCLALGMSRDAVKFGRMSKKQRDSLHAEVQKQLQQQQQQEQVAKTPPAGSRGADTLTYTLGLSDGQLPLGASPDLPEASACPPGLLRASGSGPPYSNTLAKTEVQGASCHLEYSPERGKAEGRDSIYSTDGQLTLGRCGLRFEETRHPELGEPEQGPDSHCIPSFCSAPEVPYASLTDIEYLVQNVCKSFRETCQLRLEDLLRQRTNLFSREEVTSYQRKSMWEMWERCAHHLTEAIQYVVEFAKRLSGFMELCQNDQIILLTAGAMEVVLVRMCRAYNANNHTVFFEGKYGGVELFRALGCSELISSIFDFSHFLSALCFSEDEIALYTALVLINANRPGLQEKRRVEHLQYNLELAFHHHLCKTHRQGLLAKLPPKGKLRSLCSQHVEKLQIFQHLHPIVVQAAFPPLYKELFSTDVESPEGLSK
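Compounds are pin-transferred onto Drosophila Schneider cells expressing a copper-inducible Gal4–ROR gamma transactivation domain fusion. After 1 hr, copper sulfate is added to 700 uM final; luciferase is read 20 hr later.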
A number is an active result; n = inactive; u = inconclusive; x = no result shown; [ ] = another dose, or the depositor's remark. Unless noted, calls come from the whole dose curve; as a rule, active = well fitted curve in the direction sought with a large enough effect; inconclusive = small, poorly fitted or top-dose-only effect, or another doubt; inactive = no such curve, though single readings can be large; an effect the other way counts as inactive or inconclusive.

SMILES	uPA surface inh	Integrin act MD	Mito fusion act	Chronic BCR inh	VP16 counter	RORg inh
CCS(=O)(=O)n1nc(-c2ccccc2)cc1N	n	n	n	n	n	n
C=C(C)CNC(=S)N/N=C(\C)c1cccc(NC(C)=O)c1	n	n	n	n	u	10µM
COc1ccc(CCN2CCCn3c2nc2c3c(=O)n(CC(C)C)c(=O)n2C)cc1OC	n	n	u	n	n	n
COc1cccc(/C=C2\SC(=S)N(CCCC(=O)N3CCCCC3)C2=O)c1	u	n	n	u	12.6µM	4.47µM
CCNc1ncc2nc(-c3cn(C)c4ccccc34)c(=O)n(C[C@H]3CCCO3)c2n1	x	x	x	x	n	n
COc1ccc(C)cc1N1C(=N)/C(=C2/Nc3ccccc3S2)C(c2ccccc2)C1=O (stereo unspecified)	n	n	n	u	8.91µM	2.51µM
CN(C(=O)c1cccc(NC(=O)Cc2cccc(NC(=O)C3CCN(C(=O)c4ccccc4)CC3)c2)c1)C1CCCC1	n	n	x	x	x	x
COc1ccc(CNC(=O)CCC2N=C3c4ccccc4N=C(SCc4ccccc4F)N3C2=O)cc1 (stereo unspecified)	x	x	x	n	x	x
COc1ccc2c(C)nc(Nc3nc(C)c(C)c(=O)[nH]3)nc2c1	n	n	n	n	2.82µM	5.01µM
Cc1ccc(NC(=O)CC2S/C(=N/N=C/C=C/c3ccccc3)NC2=O)cc1Cl (stereo unspecified)	n	n	n	n	4µM	4µM
CCn1cc(C(=O)O)c(=O)c2cc(F)c(N3CCN(C(=S)NC(=O)c4ccc(Br)cc4)CC3)cc21	n	n	n	n	n	0.63µM
C#CCOCCOCCOCCNc1nc(N2CCN(C(=O)C([C@@H](C)CC)n3cc(C(N)COC(=O)C(F)(F)F)nn3)CC2)nc(N2CCN(C(=O)[C@H](CCC(=O)O)n3cc(C(N)CC(C)C)nn3)CC2)n1 (stereo partly specified)	n	n	x	x	x	x
Cc1cc(S(=O)(=O)N2CCN=C2c2ccccc2)c(C)cc1Cl	n	n	n	u	n	1.3µM
O=[N+]([O-])c1cccc(-c2cc(-c3cc(Br)ccc3O)[nH]n2)c1	n	n	n	u	11µM	7.1µM
Cc1ccc(C)c(NC(=O)c2cnn3ccccc23)c1	11.2µM	n	n	u	n	n
O=C(CSc1ccc(Br)cc1)Nc1cccc(S(=O)(=O)N2CCOCC2)c1	n	n	n	u	x	x
Cc1ccc(S(=O)(=O)Nc2ccc(O)c3ncccc23)cc1	7.94µM	n	n	n	u	2.51µM
NC(=O)c1c(NC(=S)Nc2ccc(F)cc2)sc2c1CCCC2	n	n	n	u	n	10µM
COC(=O)c1sc(NC(=O)c2ccc(C)o2)nc1C	n	n	n	u	n	u
CCCOc1ccc(C(=O)NNC(=S)NC(C)=O)cc1	x	n	n	n	n	n
Oc1ccccc1N=N/C(=N/Nc1ccccc1O)c1ccccc1	n	n	n	n	x	x
CCC1=Nc2cc(C(=O)NCc3ccco3)ccc2Sc2ccc(Cl)cc21	n	n	u	u	n	n[10 µM]
CCN(CC)C(=O)Cn1cc(S(=O)(=O)CC(=O)NCCc2ccccc2)c2ccccc21	n	n	n	n	n	n
Cc1cccc(Oc2nc(-c3ccccn3)nc3ccccc23)c1	n	n	n	u	2.2µM	0.56µM
O=C(Nc1ccccc1)C1=C(c2ccccc2)S(=O)(=O)CCS1(=O)=O	n	n	n	u	2.2µM	0.89µM
CCN(CC)CCCCn1c(-c2ccccc2)nc2c(NCc3ccccc3)nc(C)nc21	x	x	x	x	n	n
COc1ccccc1NC(c1cccnc1)c1ccc2cccnc2c1O (stereo unspecified)	n	n	n	u	u	11.2µM
NC(=O)/C=C/C(=O)Nc1ccc(Cl)cc1	n	n	n	u	u	3.16µM
COc1ccc2[nH]cc(CCNc3ccnc(-c4ccc5c(c4)OCO5)n3)c2c1	x	x	x	x	n	n
